# Assay results: PubChem BioAssay (NCATS)
# Where “and” joins values, the source holds several entries; their conditions need not be identical. Equal values may be shown once. Records with an inconclusive call do not appear. A number with no mark means an inactive call. Calls of active or inactive are those of the source. Calls come from the whole dose curve; as a rule, active = well fitted inhibition curve with a large enough effect; inconclusive = small, poorly fitted or top-dose-only effect; inactive = flat fitted curve, though single readings scatter.
# What was measured:
# HaCat [1] = assay: Cytotoxic Profiling of Annotated Libraries Using Quantitative High-Throughput Screening (AID 1296008); conditions: Five cell lines viability, CellTiter-Glo ATP luminescence, 48-72 h; max response: hits give low values; note: potency is the fitted concentration of half-maximal effect; for max response: % is set by controls: 0 for no effect and ±100 for the full control effect
# In short: (§1)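 Cytotoxicity was measured as CellTiter-Glo ATP luminescence, read after 10 min at room temperature. Compound treatment of the cells lasted 48 or 72 hr at 37 degrees Celsius in a qHTS format.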
# KB-3-1 = assay: as above; conditions: Five cell lines viability, CellTiter-Glo ATP luminescence, 48-72 h; max response: hits give low values
# In short: as §1
# N140 = assay: qHTS profiling for inhibitors of Plasmodium falciparum proliferation (AID 504749); note: potency is the fitted concentration of half-maximal effect; conditions: P. falciparum in erythrocytes, SYBR Green DNA, 72 h; series mostly up to 28.7 µM
# In short: (§2)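 In a 72 h erythrocytic culture (37 C, humidified, 5% CO2) at 2.5% hematocrit and 0.3% starting parasitemia, compounds were tested; SYBR Green I in detergent lysis buffer stained parasite DNA overnight.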
# P93_24 = assay: as above; conditions: P. falciparum in erythrocytes, SYBR Green DNA, 72 h; series mostly up to 28.7 µM
# In short: as §2
# P94_40 = assay: as above; conditions: P. falciparum in erythrocytes, SYBR Green DNA, 72 h; series mostly up to 28.7 µM
# In short: as §2
# PAD = assay: as above; conditions: P. falciparum in erythrocytes, SYBR Green DNA, 72 h; series mostly up to 28.7 µM
# In short: as §2
# PC15 = assay: as above; conditions: P. falciparum in erythrocytes, SYBR Green DNA, 72 h; series mostly up to 28.7 µM
# In short: as §2
# PC26 = assay: as above; conditions: P. falciparum in erythrocytes, SYBR Green DNA, 72 h; series mostly up to 28.7 µM
# In short: as §2
# SC27B = assay: as above; conditions: P. falciparum in erythrocytes, SYBR Green DNA, 72 h; series mostly up to 28.7 µM
# In short: as §2
# TAB109 = assay: as above; conditions: P. falciparum in erythrocytes, SYBR Green DNA, 72 h; series mostly up to 28.7 µM
# In short: as §2
# TAB113 = assay: as above; conditions: P. falciparum in erythrocytes, SYBR Green DNA, 72 h; series mostly up to 28.7 µM
# In short: as §2
# TAB165 = assay: as above; conditions: P. falciparum in erythrocytes, SYBR Green DNA, 72 h; series mostly up to 28.7 µM
# In short: as §2
# W2 = assay: as above; conditions: P. falciparum in erythrocytes, SYBR Green DNA, 72 h; series mostly up to 28.7 µM
# In short: as §2
# CRL-7250 [2] = assay: Cytotoxic Profiling of Annotated Libraries Using Quantitative High-Throughput Screening (AID 1296008); conditions: Five cell lines viability, CellTiter-Glo ATP luminescence, 48-72 h; max response: hits give low values; note: potency is the fitted concentration of half-maximal effect; for max response: % is set by controls: 0 for no effect and ±100 for the full control effect
# In short: as §1
# NIH3T3 = assay: as above; conditions: Five cell lines viability, CellTiter-Glo ATP luminescence, 48-72 h; max response: hits give low values
# In short: as §1
# HACAT [3] = assay: qHTS assay to identify novel small-molecules to repurpose for Merkel cell carcinoma treatment (AID 1296009); conditions: MCC and control cell lines, CellTiter-Glo viability, 72 h; at 44.8 µM (top of the series) unless noted
# In short: (§3)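 Cell viability measured by CellTiter-Glo following 72 hr compound treatment at 37 degree celsius, with NPC and MIPE libraries tested in 8- and 11-point concentration series.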
# CRL-7250 [4] = assay: as above; conditions: MCC and control cell lines, CellTiter-Glo viability, 72 h; at 44.8 µM (top of the series) unless noted
# In short: as §3
# HEK293T = assay: as above; conditions: MCC and control cell lines, CellTiter-Glo viability, 72 h; at 44.8 µM (top of the series)
# In short: as §3
# HEK293 = assay: Cytotoxic Profiling of Annotated Libraries Using Quantitative High-Throughput Screening (AID 1296008); conditions: Five cell lines viability, CellTiter-Glo ATP luminescence, 48-72 h; max response: hits give low values; note: potency is the fitted concentration of half-maximal effect; for max response: % is set by controls: 0 for no effect and ±100 for the full control effect
# In short: as §1
# Note: nearly all actives have a fitted effect of over 60% in size.
smiles,measurement,setting,value
CN1C(=O)CN=C(c2ccccc2)c2cc(Cl)ccc21,max response,HaCat [1],-27.5%
same,max response,KB-3-1,-19.7%
C=CC[C@]1(O)CC[C@H]2[C@@H]3CCC4=CC(=O)CCC4=C3C=C[C@@]21C,max response,HaCat [1],1.64%
same,max response,KB-3-1,-5.35%
Clc1ccc(CO/N=C(\Cn2ccnc2)c2ccc(Cl)cc2Cl)c(Cl)c1,Potency,N140,2240 nM (active)
same,Potency,P93_24,2240 nM (active)
same,Potency,P94_40,2820 nM (active)
same,Potency,PAD,2510 nM (active)
same,Potency,PC15,3160 nM (active)
same,Potency,PC26,4260 nM (active)
same,Potency,SC27B,3160 nM (active)
same,Potency,TAB109,3550 nM (active)
same,Potency,TAB113,2510 nM (active)
same,Potency,TAB165,1410 nM (active)
same,Potency,W2,1690 nM (active)
same,max response,CRL-7250 [2],-2.86%
same,max response,KB-3-1,0.479%
CC1COC2(c3ccccc3Cl)c3cc(Cl)ccc3NC(=O)CN12 (stereo not drawn),max response,CRL-7250 [2],-0.632%
same,outcome,HaCat [1],inactive
same,max response,NIH3T3,2.64%
same,outcome,HACAT [3],inactive
Cc1nnc2n1-c1sc(CCC(=O)N3CCOCC3)cc1C(c1ccccc1Cl)=NC2,outcome,CRL-7250 [2],inactive
same,max response,KB-3-1,-14.1% and 0.342%
same,max response,NIH3T3,2.45%
same,outcome,CRL-7250 [4],inactive
same,outcome,HEK293T,inactive
CC(C(O)c1ccccc1)N(C)C/C=C/c1ccccc1 (stereo not drawn),max response,CRL-7250 [2],-8.13%
same,outcome,HaCat [1],inactive
same,max response,NIH3T3,2.21%
same,outcome,HACAT [3],inactive
COc1cc(CC(C)N)c(OC)cc1Br (stereo not drawn),Potency,HEK293,14200 nM (active)
same,max response,HaCat [1],-6.81%
same,max response,KB-3-1,-7.67% and -13.5%
C[C@H](N)[C@H](O)c1ccc(O)c(O)c1,outcome,HaCat [1],inactive
same,max response,KB-3-1,-14.6%
same,max response,NIH3T3,-48.1%
same,outcome,HACAT [3],inactive
Cc1nnc2n1-c1sc(CCc3ccc(CC(C)C)cc3)cc1C(c1ccccc1Cl)=NC2C (stereo not drawn),Potency,HEK293,7500 nM (active)
